# Compound activity (PubChem BioAssay)
# FMDV antiviral – High Throughput Screening for Foot and Mouth Disease Virus Antivirals; FMDV antiviral cell-based qHTS; Potency, µM (top dose mostly 57.9 µM), usual class: inhibitors; hit rate 1.2% among 410,000; calls by dose curve; tested in HEK293T cells; also: read-out not given here; nearly all actives have a fitted effect of over 45% in size
# HCMV antiviral – qHTS Assay for inhibitors of the human cytomegalovirus (HCMV); HFF cells, HCMV-luciferase reporter, 72 h; active compounds read low; activity change, negative = inhibition, % at 57.5 µM; hit rate 4.5% among 410,000; AID 1259415, 2018; in the data active = activity change below about -60%; inconclusive = no clear call, values can overlap the other calls; inactive = above about -39%
#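 HFF cells seeded 16 h at 37C, treated with compounds, infected with luciferase-reporter HCMV at MOI 1 PFU/cell; luciferase read at 72 h post infection, normalized to buffer-only and Salinomycin controls.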
# Lassa entry inh – qHTS for Inhibitors of binding or entry into cells for Lassa Virus; Potency, µM (doses to about 37.9 µM), most hits filed as inhibitors; AID 540256, 2011; Lassa virus pseudotype entry inhibition, cell reporter; hit rate 1.2% among 300,000; calls by dose curve; tested in HEK293 cells; also: nearly all actives have a fitted effect of over 50% in size
# HCV inh – qHTS Assay for Inhibitors of Hepatitis C Virus (HCV); Huh7.5.1 HCVcc-Cre infection, luciferase reporter, 44 h; Potency, µM (top dose mostly 41.8 µM), most hits filed as inhibitors; hit rate 3.4% among 340,000; active = well fitted inhibition curve with a large enough effect; inconclusive = small, poorly fitted or top-dose-only effect, or another doubt; inactive = no such curve, though single readings can be large or run the other way
#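 Compounds are dispensed onto cells plated 4 h earlier at 1,000 per well, with HCVcc-Cre virus (about 0.5 moi) added next. Following 44 h of culture, luminescent signal is measured for 15 sec after 15 min with substrate at room temperature.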
# Marburg entry inh – qHTS for inhibitors of binding or entry into cells for Marburg Virus; hit rate 1.8% among 300,000; Marburg virus pseudotyped entry inhibition, cell reporter; Potency, µM (titrated, usually from 37.8 µM), hits mostly inhibitors; calls by dose curve; tested in HEK293 cells
# A number is an active result; i = inactive; ? = inconclusive; nt = not tested or not shown; ! = a repeat was not active. This is a sample that favours compounds with a hit; in the whole collection about 7.9% have one here.
SMILES,FMDV antiviral,HCMV antiviral,Lassa entry inh,HCV inh,Marburg entry inh
O=C1C=C(c2ccccc2)CC(c2cccs2)C1n1cnc([N+](=O)[O-])c1 (stereo not drawn),i,i,i,i,i
CC1CN(S(=O)(=O)c2cccc(C(=O)NN3CCN(C)CC3)c2)CC(C)O1 (stereo not drawn),i,i,i,i,i
CN1CCC(N(C)S(=O)(=O)c2ccc(NC(=O)c3ccc(S(=O)(=O)N(C)C)cc3)cc2)CC1,i,i,?,?,?
Cc1csc(SCC(=O)N2CCN(S(=O)(=O)c3ccccc3)CC2)n1,i,i,i,i,i
CCOC(=O)Cn1c(=O)n(C2CCCCC2)c2nc(-c3ccc(OCC)cc3)nc(C(N)=O)c21,i,i,?,nt,nt
Cc1cc(C)cc(NS(=O)(=O)c2ccc3[nH]cc(C(=O)NCc4ccco4)c(=O)c3c2)c1,i,-73!,?,i,?
COc1ccc(OC)c(-c2csc(NC(=O)Cc3cc(OC)c(OC)c(OC)c3)n2)c1,?,i,i,11.2µM,?
COc1ccc2cc(Br)ccc2c1CC(=O)NC1CC(C)(C)NC(C)(C)C1,i,i,?,11.2µM,18.3µM
O=C(Nc1ccccc1)N1CCc2scc[n+]2-c2ccccc21,i,-67,i,?,i
CC(C)NC(=O)N1CCCN(c2nc3ccc(Cl)cc3s2)CC1,i,?,i,3.98µM,i
Cc1cc(N2CCN(C)CC2)nc2ccc(NC(=S)NCCN3CCc4ccccc4C3)cc12,i,?,nt,11µM,i
CC(=O)c1ccc(NC(=O)C2CCC(CNS(=O)(=O)c3cccc4nsnc34)CC2)cc1 (stereo not drawn),i,i,i,nt,i
COc1ccc(C=CC(=O)c2ccc3cc(OC)c(OC)cc3c2)cc1OC,?,i,nt,nt,nt
COc1ccc(NC(=O)Cc2c(C(=O)O)[nH]c3ccccc23)cc1OC,i,i,i,nt,i
CC(C)Cn1c(N)c(C(=O)COC(=O)C2Cc3ccccc3CN2S(C)(=O)=O)c(=O)n(C)c1=O (stereo not drawn),i,i,i,11.2µM,?
CCOc1ccc(C(=O)Oc2c(Sc3ccccc3)c(C)nn2C(C)(C)C)cc1OCC,i,i,i,nt,?
Cc1c(N2C(=O)/C(=C3\C(=O)N(CC(=O)O)c4ccccc43)SC2=S)c(=O)n(-c2ccccc2)n1C,25µM,i,nt,i,nt
CC/C(=C(\c1ccc(O)cc1)c1ccc(OCCN(C)C)cc1)c1ccccc1,i,-66.8,nt,?,nt
O=C(CN1CCOCC1)N/N=C/c1ccco1,i,i,i,i,?
COc1ccc(NC(=O)CCS(=O)(=O)c2nc(-c3cccs3)cc(C(F)(F)F)n2)cc1OC,22µM,-101,?,nt,?
Cc1cccc(N2C(=O)c3cccc4cccc(c34)C2=O)c1,i,i,nt,?,nt
CCC1CN(CCNC(=O)c2cccc(N3CCCC3=O)c2)Cc2cc(OC)ccc2O1 (stereo not drawn),i,nt,nt,nt,nt
CCn1nc(C(=O)Nc2ccccc2N2CCCC2)c2ccccc2c1=O,?,i,?,10µM,?
CCN(c1nc(N)c(C(=O)N=C(N)N)nc1Cl)C(C)C,i,-62.0,?,?,14.1µM
O=C1CC(N2CCN(Cc3ccccc3)CC2)C(=O)N1 (stereo not drawn),i,i,nt,i,nt
SMILES,FMDV antiviral,HCMV antiviral,Lassa entry inh,HCV inh,Marburg entry inh
CCOC(=O)Cn1nnnc1C(C(C)C)N(Cc1cc2c(C)cc(C)cc2[nH]c1=O)C1CCCC1 (stereo not drawn),?,i,?,i,8.9µM
COc1ccc(NC(=O)CCCc2nc(-c3ccco3)no2)c(OC)c1,i,i,i,nt,i
Cc1c(C(=O)NCCC2=CCCCC2)oc2ccc(S(=O)(=O)N3CCC4(CC3)OCCO4)cc12,18µM,i,?,13µM,?
COc1cccc(C(=O)NCC2Cc3cccc(-c4ncccn4)c3O2)c1OC (stereo not drawn),i,nt,nt,nt,nt
N#C/C(=C/C=C/c1ccccc1)C(=O)Nc1ccccc1,i,i,?,i,2.9µM
Cc1onc(C(=O)N2CCN(C(c3ccccc3)c3ccccc3)CC2)c1[N+](=O)[O-],?,-103.2,i,?,i
COc1ccc(-c2nc3cnc(N(C)C)nc3n(C)c2=O)cc1,i,nt,nt,nt,nt
CCCCCC(/C=N/Nc1ccc(S(=O)(=O)N2CCOCC2)cc1[N+](=O)[O-])=C\c1ccccc1,i,-96,i,i,?
Cc1ncc2c(c1CNS(=O)(=O)N(C)C)CCN(C(=O)/C=C/c1ccccc1Cl)C2,i,nt,nt,nt,nt
COc1ccc(OC)c(-c2csc(NC(=O)CSc3ccc([N+](=O)[O-])cc3)n2)c1,?,i,?,10µM,?
O=C(c1cnn2c(C(F)(F)F)cc(-c3cccs3)nc12)N1CCN(C(c2ccccc2)c2ccccc2)CC1,i,i,?,?,12.6µM
CCOC(=O)c1noc2c1CCC2,i,i,nt,nt,nt
C=CCc1cc(C)ccc1OCCOCCn1ccnc1,i,-63.2,?,?,i
Cc1cccc(C(=O)N2CCC(=O)N([C@H](COCc3cccc(Cl)c3)Cc3ccccc3)CC2)c1,i,i,nt,nt,nt
CC1CCC2(CC1)NC(=O)N(CC(=O)N1c3ccccc3CC1C)C2=O (stereo not drawn),i,-71.2,i,i,i
CC(C)c1ccc(OCC(=O)NCCS(=O)(=O)N2CCN(c3ccc(F)cc3)CC2)cc1,i,i,i,nt,nt
CN1CCC(N(C)S(=O)(=O)c2ccc(NC(=O)COc3ccc(Br)cc3Cl)cc2)CC1,i,i,6.31µM,10µM,8.91µM
N#CCc1ccc(NC(=O)c2ccc(CN3CCc4ccccc4C3)cc2)cc1,?,i,nt,2µM,nt
Cn1c(/C(C#N)=C/c2ccncc2)nc2ccccc21,15.8µM,i,nt,i,nt
Cn1ncc2c(NCc3ccc(F)cc3)ncnc21,i,i,i,nt,nt
CCCCN(C(=O)c1ccc(Cl)cc1)C1CC2CCC(C1)N2C (stereo not drawn),i,i,?,11.2µM,?
Cc1csc(NC(=O)C2CCN(S(=O)(=O)c3ccccc3F)CC2)n1,i,-60.3,i,?,?
Cc1ccc(C2(c3ccccc3)NC(=O)N(CC(=O)NC3(C#N)CCCC3)C2=O)cc1C (stereo not drawn),i,-91.5,nt,i,nt
CCNC(=O)O/N=C(\C)c1sc(-c2ccc(Cl)cc2)nc1C,i,i,i,10µM,?
O=C(CN1CCN(Cc2ccc(Cl)cc2)C1=O)NCCCN1CCN(c2ccc(F)cc2)CC1,?,-75.4,i,10µM,13µM
SMILES,FMDV antiviral,HCMV antiviral,Lassa entry inh,HCV inh,Marburg entry inh
CCn1c(=NC(=O)CCS(=O)(=O)c2ccccc2)sc2cccc(OC)c21,20µM,-73.7,?,nt,?
CC(C)(C)N1C(=O)[C@H]2[C@@H](c3ccc(Br)cc3)N3C(=O)N(c4ccc(Br)cc4)C(=O)[C@@]3(Cc3ccccc3)[C@H]2C1=O,i,nt,nt,7.94µM,nt
Cc1cc(=O)n2c3ccccc3n(CC(O)CN3CCN(Cc4ccccc4)CC3)c2c1C#N (stereo not drawn),i,-67.9,nt,?,nt
Cc1cc(C(=O)NCC2CCC3(CCN(Cc4ccc(F)cc4)CC3)O2)n(C)n1 (stereo not drawn),i,nt,nt,nt,nt
COc1cc(NC(=O)c2ccc(Br)o2)ccc1NC(=O)c1ccccc1Cl,i,nt,?,10µM,i
CCOc1cc(C(=O)Nc2ccc3c(c2)n(C)c(=O)c(=O)n3C)cc(OCC)c1OCC,i,i,i,nt,i
